This is part of a sample that, as a whole, favours compounds with a hit. Of some 83,000 tested, about 20% had one in any assay.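 A percent growth of 40 corresponds to 60% growth inhibition; 0 means no net growth; -100 means all cells died. Active threshold: below 10.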 A number with no mark means an inactive call. Activity calls are given as the source filed them.
The compounds below were run on MOLT-4 leukemia (assay: NCI-60 one-dose screen, 48 h (100 = growth as untreated, 0 = no growth, -100 = all killed)). Details: 10 µM unless noted.

SMILES | growth
NS(=O)(=O)c1ccc(Nc2nc(N/N=C/c3ccc(F)cc3)nc(Nc3ccccc3)n2)cc1 | 21.8%
COc1ccc(-c2cc(-c3ccc(Cl)cc3)nc3nc(N)nn23)cc1 | 89%
COc1ccc(Cn2cc3c(c2-c2cc(OC)c(OC)c(OC)c2)CCCc2cnoc2-3)cc1 | 8.85% (active)
CN(c1ccc(F)cc1)S(=O)(=O)c1ccc(-c2cnc(C3CC3)o2)cc1 | 25.6%
COC[C@]12CC[C@@H](C)[C@H](C)[C@H]1C1=CC[C@@H]3[C@@]4(C)CCCNC(C)(C)[C@@H]4CC[C@@]3(C)[C@]1(C)CC2 | 5.72% (active)
C=C(C)[C@@H]1CC[C@]2(C(=O)ON)CC[C@]3(C)[C@H](CC[C@@H]4[C@@]5(C)C/C(=C/c6ccc(Br)cc6)C(=O)C(C)(C)[C@@H]5CC[C@]43C)[C@@H]12 | 47.3%
CN(c1ccc(Br)cc1)S(=O)(=O)c1ccc(-c2cnc(C3CC3)o2)cc1 | 23.5%
CCCCCCNC(=O)Oc1ccc(/C(=C(\C)c2ccc(Cl)cc2)c2ccc(OCCN(C)C)cc2)cc1 | 13.4%
C=C(C)[C@@H]1CC[C@]2(COS(C)(=O)=O)CC[C@]3(C)[C@H](CC[C@@H]4[C@@]5(C)CCCNC(C)(C)[C@@H]5CC[C@]43C)[C@@H]12 | 29.5%
O=C(NNc1nc2cc(F)ccc2n2cncc12)c1cnccn1 | 6.82% (active)
CN1CCN(c2ccc3c(C(N)=O)c(NC(=O)c4ccc(C(C)(C)C)cc4)sc3c2)CC1 | 41.9%
NC(=O)C(=Cc1ccc(Cl)cc1)C(N)=O | 74.6%
CCN1C(=O)N(CC)C2SC(N/N=C/C=C/c3ccccc3OC)=NC21 (stereo not drawn) | 16.9%
CC(=O)C1=NN(c2ccc(Cl)cc2)C(=O)CN1C | 107%
CCOC(=O)c1c(NCC(=O)Nc2ccc(Br)cc2)sc2c1CCCC2 | 16.8%
CN1CCN(c2ccc3c(c2)nc(NNC(=O)c2ccncn2)c2cccn23)CC1 | 10.4%
CCOc1c(C#N)c(Nc2ccc(S(N)(=O)=O)cc2)c(C#N)c2nnc(C)n12 | 104%
O=c1[nH]c(CNc2ccc(NCc3c(-c4ccccc4)no[n+]3[O-])cc2)nc2c1cnn2-c1ccccc1 | 44%
C#CCOc1ccc(C(Nc2ccc(Cl)cc2)c2nnnn2C2CCCCC2)cc1 (stereo not drawn) | 72.5%

SMILES | growth
COc1cc(/C=N/Nc2ccnc3cc(Cl)ccc23)cc(OC)c1O | -13% (active)
COc1cc(C(=O)C[n+]2ccc3ccccc3c2)cc(OC)c1OC | 106%
Cc1ccc(NC(=O)c2ccc(CN3CCN(C)CC3)c(I)c2)cc1Oc1ccc(-c2[nH]nc3ncnc(N)c23)cc1 | 11.3%
COc1ccc(Cn2cc3c(c2-c2ccccc2)CCCc2cnoc2-3)cc1 | 61.7%
N#Cc1c(NC(=O)c2ccc(F)c(Cl)c2)sc2c1CCC(=O)C2 | 3.13% (active)
c1ccc(-c2c(-c3ccccc3)[n+](Cc3ccc4ccccc4c3)c(-c3ccccc3)n2Cc2ccc3ccccc3c2)cc1 | -54.1% (active)
CCOC(=O)C1=C(C)N=C2Sc3ccccc3N2C1c1ccccc1 (stereo not drawn) | 87.2%
CCn1c2ccc(/C=N/NS(=O)(=O)CCN(C)C)cc2c2cc(/C=N/NS(=O)(=O)CCN(C)C)ccc21 | 103%
Cn1cc2c(c1)-c1c(sc3nc(-c4ccc(NC(=O)Nc5cc(C(C)(C)C)on5)cc4)cn13)CC2 | 12%
CCOC(=O)c1c(NC(=O)c2ccc(C(C)(C)C)cc2)sc2cc(OCCN3CCCCC3)ccc12 | 72.3%
COc1ccccc1/C=C/C=N/NC1=NC2C(S1)N(C)C(=O)N2c1ccccc1 (stereo not drawn) | 4.1% (active)
CC1(C)CC[C@]2(C(=O)O)CC[C@]3(C)C(=CCC4[C@@]5(C)C[C@@H](O)[C@@H]6OC(c7cccc([N+](=O)[O-])c7)OC[C@@]6(C)C5CC[C@]43C)C2C1 (stereo partly drawn) | 48.2%
CN(C)c1ncc(/C=C2\SC(=S)N(Cc3ccccc3Cl)C2=O)s1 | 82%
O=C(/C=C1\C=CN(CCCCO)c2ccccc21)n1ccc2ccccc21 | 102%
C#C[C@]1(O)CC[C@H]2[C@@H]3CC=C4c5sc(Nc6nc(C)cc(OC)n6)nc5CC[C@]4(C)[C@H]3CC[C@@]21C | 7.93% (active)
Oc1ccccc1/C=N/Nc1nc(N/N=C/c2ccccc2O)nc(N2CCOCC2)n1 | 45.1%
IP(CCCSc1n(Cc2ccc3ccccc3c2)c(-c2ccccc2)c(-c2ccccc2)[n+]1Cc1ccc2ccccc2c1)(c1ccccc1)(c1ccccc1)c1ccccc1 | 46.7%
Cn1cc(-c2nnc(N)nc2-c2cn(C)c3ccc(F)cc23)c2cc(F)ccc21 | 79.1%
N/C(=N\OC(=O)CSc1nc2ccccc2s1)c1ccc(Cl)cc1 | 96.7%
